The values below come from PubChem BioAssay (NCATS).

Assay [1] can be described thus: UWB1.289 Cancer Cell Toxicity qHTS against the NCATS CANVASS Library (AID 1347347). Further: series mostly up to about 38 µM; on the % scale 0 is the no-effect control and ±100 the full control effect; nearly all actives have a fitted effect of over 60% in size. Summed up:
(§1)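 Per well, 1000 cells; exposure 72 h with compound at 11 final concentrations; readout CellTiter-Glo luminescence.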
On the technique in general: qHTS replaces the single test concentration by a dilution series.

The nature of assay [2]: SW1088 Cancer Cell Toxicity qHTS against the NCATS CANVASS Library (AID 1347350). Further: nearly all actives have a fitted effect of over 75% in size. On activity change, negative = cytotoxicity: series mostly up to about 38 µM; on the % scale 0 is the no-effect control and ±100 the full control effect. Summed up:
as §1

Assay [3] in a line: A2780 Cisplatin Sensitive Ovarian Cancer Cell Toxicity qHTS against the NCATS CANVASS Library (AID 1347353). Further: nearly all actives have a fitted effect of over 60% in size. Further: potency means the concentration at half of the fitted maximal effect. Summed up: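 Cells are plated at 750 per well and rest for 4 hours. Compounds are added across eleven concentrations, and incubated 72 hours before ATP is quantified by luminescence.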
Assay [4] in a line: UWB1.289-WTBRCA1 Cancer Cell Toxicity qHTS against the NCATS CANVASS Library (AID 1347354). The essentials: (§2)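 First, 1000 cells go into each well and rest for 4 hours. Next, an 11-point dilution range is pinned in. Plates then incubate 72 hours before CellTiter-Glo addition and luminescence reading.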
The nature of assay [5]: HEK-293 Cancer Cell Toxicity qHTS against the NCATS CANVASS Library (AID 1347355). Further: series mostly up to about 46 µM; nearly all actives have a fitted effect of over 65% in size. On activity change, negative = cytotoxicity: on the % scale 0 is the no-effect control and ±100 the full control effect. Summed up: as §2
Assay [6] relates to NAD(P)H diaphorase (Clostridium kluyveri). Put plainly: Diaphorse counterscreen qHTS: Assay Interference Panel against the NCATS CANVASS Library (AID 1347362). Further: 0% is about no effect. Summed up: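 Counterscreen for coupling-enzyme interference: resorufin fluorescence from resazurin/NADH turnover, read after 5 min at room temperature. Compounds were tested over an 11-point series after 15 min dark preincubation with diaphorase in PBS-Tween.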
(In general: The purpose of a counterscreen is to sort out artefacts and off-target activity.)

Assay [7] can be described thus: KB-8-5-11 Cancer Cell Toxicity qHTS against the NCATS CANVASS Library (AID 1347364). Further: nearly all actives have a fitted effect of over 75% in size. The essentials: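 Terse: KB-8-5-11, 500 cells/well, 72 hr, 37C/5% CO2, 11-pt titration, CellTiter-Glo readout; confirmatory runs ± 1uM tariquidar in medium.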
A short description of assay [8]: SDT Cancer Cell Toxicity qHTS against the NCATS CANVASS Library (AID 1347365). Further: nearly all actives have a fitted effect of over 60% in size. Further: potency means the concentration at half of the fitted maximal effect. Summed up: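 Cytotoxicity is measured from cellular ATP: compounds in an 11-point concentration series are pinned onto SDT cells, incubated 72 hr at 37C, then CellTiterGlo is added and luminescence read.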
A short description of assay [9]: KB-3-1 Cancer Cell Toxicity qHTS against the NCATS CANVASS Library (AID 1347366). Further: nearly all actives have a fitted effect of over 75% in size. The essentials:
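Seed KB-3-1 cells at 500/well in DMEM with 10% FBS, add compounds, incubate 72 hr at 37C and 5% CO2, then add CellTiter-Glo and read luminescence after 10 minutes.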

Assay [10] can be described thus: qHTS for Hypoxia signaling pathway (HIF-1) antagonists against the NCATS CANVASS Library (AID 1347374).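 Further: HRE-bla ME-180 cells stimulated with cobalt chloride to stabilize HIF-1alpha; series mostly up to about 38 µM; on the % scale 0 is the no-effect control and ±100 the full control effect; nearly all actives have a fitted effect of over 60% in size.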 Summed up:
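Antagonism scored as loss of CoCl2-driven (60 uM stock added) HRE beta-lactamase signal, read by CCF4 FRET at 460/530 nm. Compounds were tested in an 11-point series on ME-180 reporter cells for 17 hrs at 37C, with parallel CellTiter-Glo cytotoxicity.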

Assay [11] can be described thus: qHTS for Hypoxia signaling pathway (HIF-1) agonists against the NCATS CANVASS Library (AID 1347375). Further: potency means the concentration at half of the fitted maximal effect. On activation: 0% is about no effect. The essentials:
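Cells plated and rested 5 h, compounds pinned in DMSO across 11 concentrations, incubated 17 h at 37C, loaded with CCF4-AM for 2 h, fluorescence read at 460 and 530 nm, then CellTiter-Glo luminescence measured for viability and normalization.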

A short description of assay [12]: DH5-alpha competent E. coli microbial cell viability qHTS against the NCATS CANVASS Library (AID 1347377). On viability signal change, negative = cytotoxic: 0% is about no effect. As to conditions: outcome: dose series up to 46.1 µM unless noted. The essentials: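 Bacteria were dispensed at 0.2 OD, then compounds were pin-transferred. Plates were incubated overnight at 37C, after which BacTiter-Glo was added and luminescence measured 20 min later.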

Assay [13] is described as follows: qHTS for H2AX Agonists against the NCATS CANVASS Library (AID 1347378).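 Further: phospho-H2AX S139 level in CHO-K1 lysates by TR-FRET emission ratio; 0% is about no effect.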 The essentials: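 Following overnight seeding, CHO-K1 cells are incubated with a concentration series of compound for 3 hr at 37C (final DMSO 0.76%). Cells are then lysed, detection antibodies added, and emission ratio 665/620 nm recorded after 24 hr at room temperature.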
Assay [14] can be described thus: qHTS for Activators of p53 Stress Response Pathway screened against the NCATS CANVASS Library (AID 1347388). Further: potency means the concentration at half of the fitted maximal effect. On activation: 0% is about no effect. Summed up: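 Beta-lactamase reporter driven by p53 response elements in HCT-116 cells, read as the 460 nm/530 nm emission ratio after CCF4 loading, following 16 h of exposure to an 11-point series. Cell viability was measured in the same wells by CellTiter-Glo luminescence.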

A short description of assay [15]: Secretion counterscreen for inhibitors of the SERCaMP assay screened against the NCATS CANVASS Library (AID 1347390).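 Further: light from luciferase secreted into medium read as a measure of general secretion; series mostly up to about 77 µM; on the % scale 0 is the no-effect control and ±100 the full control effect.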 Summed up: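 Counterscreen identifying compounds that disrupt secretion, using SH-SY5Y cells with a constitutively secreted Gaussia luciferase reporter. A 20 h compound exposure (top 77 uM) precedes luminescent detection with coelenterazine.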
Assay [16] can be described thus: qHTS for activators of dead-cell proteases activity screened against the NCATS CANVASS Library (AID 1347392).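 Further: luminescence from protease leaking out of membrane-damaged cells cleaving impermeant substrate; 0% is about no effect; rising signal means more cytotoxicity.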 Summed up: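 Luminescent dead-cell protease readout (AAF-aminoluciferin, 15 min, room temperature) after 5 h compound treatment of HepG2 cells (2000/well, pre-attached 18 h). Eleven concentrations.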
Assay [17] is described as follows: qHTS for inhibitors of ER calcium dysfunction: SERCaMP assay screened against the NCATS CANVASS Library (AID 1347393). Further: nearly all actives have a fitted effect of over 40% in size. Further: potency means the concentration at half of the fitted maximal effect.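 On activity change, negative = inhibition: series mostly up to about 77 µM; on the % scale 0 is the no-effect control and ±100 the full control effect; lower secreted reporter signal means inhibitor of ER calcium depletion.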 The essentials: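 Thapsigargin-induced ER calcium depletion drives GLuc-SERCaMP secretion from SH-SY5Y cells; compounds given 16 h beforehand were scored by lowered coelenterazine luminescence after 4 h challenge.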
A short description of assay [18]: qHTS for inhibitors of Wild type Zika virus screened against the NCATS CANVASS Library (AID 1347396).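 Further: ATP luminescence of surviving cells so rescue from viral cell killing; series mostly up to about 46 µM; on the % scale 0 is the no-effect control and ±100 the full control effect.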 The essentials:
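Using ATP-based luminescence (CellTiter Glo), this screen scores rescue of Vero 766 cells from wild-type Zika killing at 72 h post-infection. Compounds are tested in a concentration series.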

The nature of assay [19]: Viability qHTS for inhibitors of the SERCaMP assay screened against the NCATS CANVASS Library (AID 1347400). Further: series mostly up to about 92 µM; on the % scale 0 is the no-effect control and ±100 the full control effect; nearly all actives have a fitted effect of over 70% in size. Summed up:
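Seed SH-SY5Y-GLuc SERCaMP MJH297 cells at 1000 per well, incubate 4 h, add compounds across an 11-point range, incubate 48 h at 37C, then add CellTiter-Glo and read luminescence.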

Assay [20] can be described thus: Redox Reaction Profiling qHTS: Assay Interference Panel against the NCATS CANVASS Library (AID 1347401).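 Further: 100% = activation by 2 µM chloranil control.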 Summed up: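 Redox-cycling liability assessed as DTT-driven conversion of resazurin (5 uM, with 200 uM DTT, HEPES pH 7.3) to fluorescent resorufin. Fluorescence at 525/598 nm measured initially and after 15 min dark incubation.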

Each structure is given as a SMILES string. Inconclusive results are not listed. A number with no mark means an inactive call. The source made the active and inactive calls. The call rests on the fitted dose curve; in most records, active means well fitted curve in the direction sought with a large enough effect; inconclusive means small, poorly fitted or top-dose-only effect, or another doubt; inactive means no such curve, though single readings can be large; an effect the other way counts as inactive or inconclusive. Numbered stars: 1 amine (or outer) side, 2 acyl side, 3 side chain; on linkers, the order of the positions; unused ones are H or OH. Square brackets hold non-standard residues; d marks the D form. Peptide text beside a SMILES is read from it. ξ: configuration not given here. X4 = O=C(C1CC2(c3ccc(O)cc3)c3ccccc3NC2N1[*:1])[*:2]; ξW = NC(Cc1c[nH]c2ccccc12)C(=O)O; ξY = NC(Cc1ccc(O)cc1)C(=O)O

As for `CC[C@H](C)[C@H](NC(=O)C(Cc1ccc(O)cc1)NC(=O)C(Cc1c[nH]c2ccccc12)NC(=O)[C@H](C)N)C(=O)N1C(C(=O)NC(Cc2ccc(O)cc2)C(=O)O)CC2(c3ccc(O)cc3)c3ccccc3NC12` (some centres undefined) (H-A[ξW][ξY]I[X4][ξY]-OH), the Potency entry in assay [1], in assay [2], in assay [3], in [4], in assay [5] and in assay [6] was “inactive” throughout. The Potency result in assay [7], in assay [8], in assay [9], in assay [10], in [11] and in [13] was “inactive” each time. Moreover, the Potency entry in [14], in assay [15], in [16], in assay [17], in assay [18] and in assay [19] was “inactive” throughout. Further, the outcome in assay [12] was inactive.

In the case of `COc1ccc([C@@H]2c3cc(OC)c(OC)cc3C(=O)[C@H](C)C2C)cc1OC` (some centres undefined), the activity change, negative = cytotoxicity was 3.43% [at 7.64 µM] in [1], 8.45% [at 9.19 µM] in assay [9] and 9.45% [at 18.4 µM] in assay [19]. Besides, the outcome was “inactive [at 7.64 µM]” in [2]; “inactive [at 9.19 µM]” in [3]; “inactive [at 7.64 µM]” in [4]; “inactive [at 9.19 µM]” in assay [5]; “inactive [at 9.19 µM]” in assay [8]. Besides, the activity change, negative = inhibition in assay [6] was 0.301% [at 11.5 µM]; in assay [10] it was 9.63% [at 7.64 µM]; in [15], -9% [at 15.3 µM]. Further, in assay [7], the activity change, negative = toxicity is -6.69% [at 9.19 µM]. Besides, the activation was -1.07% [at 7.64 µM] in assay [11], -1.51% [at 15.3 µM] in assay [13] and 4.12% [at 9.19 µM] in assay [14]. Moreover, in [12], the viability signal change, negative = cytotoxic was 10.6% [at 9.19 µM]. The activation (cytotoxicity) in [16] was -0.488% [at 9.19 µM]. Moreover, in assay [18], the activity change, negative = antiviral is 5.82% [at 9.14 µM]. Moreover, the activation (redox signal) in assay [20] is -5.6% [at 11.4 µM].

Regarding `CNc1ccc(Cl)cc1C(=O)OC[C@]1(C)[C@H]2CC[C@]3(C)[C@@H](C[C@@H](OC)[C@H](C)[C@H]3C3=C(O)C(=O)OC3O)[C@]2(C)CC[C@H]1O` (some centres undefined), the Potency entry in assay [1], in [3], in assay [4], in assay [5], in [6] and in [7] was “inactive” each time. Besides, the Potency entry in assay [9], in [10], in [13], in assay [15], in [16] and in assay [17] was “inactive” each time. In addition, the Potency entry in assay [18], in assay [19] and in [20] was “inactive” throughout. Moreover, the Potency in assay [11] was 13.3 µM (active); in [14], 20.9 µM (active). The compound was classed as inactive in assay [12].

As to `O=C1CC(c2cc(O)cc(O)c2)Oc2cc(O)ccc21` (centres undefined), the Potency result in assay [2], in [4], in assay [7], in [9], in assay [10] and in [11] was “inactive” in each case. The Potency entry in assay [14], in [16], in assay [18] and in assay [20] was “inactive” each time. Besides, the Potency in [3] was 3.72 µM (active); in assay [17], 8.6 µM (active). Further, the call in [12] was inactive.

Regarding `O=c1cc(-c2ccc(O)c(O[C@@H]3O[C@H](CO)[C@@H](O)[C@H](O)[C@H]3O)c2)oc2cc(O[C@@H]3O[C@H](CO)[C@@H](O)[C@H](O)[C@H]3O)cc(O)c12`, the Potency result in assay [2], in [4], in assay [5], in [7], in assay [9] and in [10] was “inactive” throughout. Also, the Potency entry in assay [11], in [13], in [14], in [15], in assay [16] and in [17] was “inactive” throughout. In addition, the Potency entry in assay [18], in [19] and in assay [20] was “inactive” in each case. For the same compound, the result in [12] was inactive.

For `O=C(O)CC1OC(=O)c2c(O)cccc21` (centres undefined), the Potency result in assay [1], in assay [2], in assay [3], in [4], in [6] and in assay [7] was “inactive” throughout. Further, the Potency entry in assay [9], in assay [10], in [11], in assay [13], in assay [14] and in [15] was “inactive” throughout. The Potency entry in [16], in assay [17], in assay [18], in assay [19] and in assay [20] was “inactive” throughout. Moreover, the Potency in [8] was 13.2 nM (active). In addition, the call in assay [12] was inactive.
